Results filed as inconclusive are left out. A call without a number means that no potency is given here. Activity calls are given as the source filed them. Calls come from the whole dose curve.
Assay: Confirmatory qHTS to identify inhibitors of SARS-CoV-2 cell entry (AID 1645844); note: nearly all actives have a fitted effect of over 45% in size
Conditions: SARS-CoV-2 pseudotyped particle cell entry, luciferase; series mostly up to 57.2 µM
Procedure, shortened: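 HEK293-ACE2, overnight seeding; cpd 1 h, 37C/5% CO2; + SARS-CoV-2-S MLV PP (Wuhan-Hu-1, ΔC19); 48 h; Bright-Glo luminescence. Data normalised to S PP and bald PP wells.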
Potency is the fitted concentration of half-maximal effect.

| SMILES | Potency |
| --- | --- |
| COc1cc(N2CCC(N3CCN(C)CC3)CC2)ccc1Nc1ncc(Cl)c(Nc2ccccc2P(C)(C)=O)n1 | 4.82 µM (active) |
| CCCCC(=O)OCC(=O)[C@]1(O)Cc2c(O)c3c(c(O)c2[C@@H](O[C@H]2C[C@H](NC(=O)C(F)(F)F)[C@H](O)[C@H](C)O2)C1)C(=O)c1c(OC)cccc1C3=O | 0.857 µM (active) |
| COc1cc([C@@H]2c3cc4c(cc3[C@@H](O[C@@H]3O[C@@H]5CO[C@@H](C)O[C@H]5[C@H](O)[C@H]3O)[C@H]3COC(=O)[C@H]23)OCO4)cc(OC)c1OP(=O)(O)O | 0.541 µM (active) |

Assay: Cytotoxicity counterscreen for inhibitors of SARS-CoV-2 cell entry (AID 1645845); note: nearly all actives have a fitted effect of over 50% in size
Conditions: cell viability (SARS-CoV-2 entry assay cells); series mostly up to 57.1 µM
Procedure, shortened: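 Counterscreen run in the same HEK293-ACE2 line as the pseudotyped-particle entry assay, without particles. Viability after 48 h at 37 C was read as ATP luminescence, scaled between cell-containing and cell-free wells.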

| SMILES | Potency |
| --- | --- |
| C/C(=C(\CCOC(=O)c1ccccc1)SS/C(CCOC(=O)c1ccccc1)=C(/C)N(C=O)Cc1cnc(C)nc1N)N(C=O)Cc1cnc(C)nc1N | inactive |
| CCCCCCCCCCCCCC[n+]1ccc(C)cc1 | 5.62 µM (active) |
| CCC1OC(=O)C(C)C(OC2CC(C)(OC)C(O)C(C)O2)C(C)C(OC2OC(C)CC(N(C)C)C2O)C(C)(O)CC(C)C2NC(COCCOC)OC(C2C)C1(C)O (stereo unspecified) | inactive |
| COc1ccc2c(c1)N(C[C@H](C)CN(C)C)c1ccccc1S2 | inactive |
| Cc1[nH]c(/C=C2\C(=O)Nc3ccc(F)cc32)c(C)c1C(=O)NCCN1CCCC1 | inactive |
| Clc1ccc(CCCOCCCN2CCCCC2)cc1 | inactive |
| CC1(C)[C@@H](O[C@H]2O[C@H](C(=O)O)[C@@H](O)[C@H](O)[C@H]2O[C@@H]2O[C@H](C(=O)O)[C@@H](O)[C@H](O)[C@H]2O)CC[C@]2(C)[C@H]3C(=O)C=C4[C@@H]5C[C@@](C)(C(=O)O)CC[C@]5(C)CC[C@@]4(C)[C@]3(C)CC[C@@H]12 | inactive |
| CCCCC(=O)OCC(=O)[C@]1(O)Cc2c(O)c3c(c(O)c2[C@@H](O[C@H]2C[C@H](NC(=O)C(F)(F)F)[C@H](O)[C@H](C)O2)C1)C(=O)c1c(OC)cccc1C3=O | inactive |
| CC(C)N1CCN(c2ccc(OC[C@@H]3CO[C@@](Cn4cncn4)(c4ccc(Cl)cc4Cl)O3)cc2)CC1 | inactive |
| COc1cc([C@@H]2c3cc4c(cc3[C@@H](O[C@@H]3O[C@@H]5CO[C@@H](C)O[C@H]5[C@H](O)[C@H]3O)[C@H]3COC(=O)[C@H]23)OCO4)cc(OC)c1OP(=O)(O)O | inactive |
| CC1=CC(=C(c2ccc(N)cc2)c2ccc(N)cc2)C=CC1=N | 8.91 µM (active) |
| C[C@H](Oc1cc(-c2cnn(C3CCNCC3)c2)cnc1N)c1c(Cl)ccc(F)c1Cl | inactive |
| C=CC(=O)Nc1cc(Nc2nccc(-c3cn(C)c4ccccc34)n2)c(OC)cc1N(C)CCN(C)C | 28.2 µM (active) |

From PubChem BioAssay (NCATS)
